# HT1080 IDH1KD tx: HT-1080 IDH1 knockdown cell toxicity (counter line); HT-1080 IDH1 knockdown viability, ATP luminescence, 48 h; Potency, µM (titrated, usually from 46.1 µM), for the others: top-dose activity, negative = toxicity, actives largely listed as cytotoxic; 360,000 tested, 2% active;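 further: 0% = DMSO wells and -100% = cell-free medium wells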
#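 Viability of IDH1-knockdown HT-1080 fibrosarcoma cells was assessed by CellTiter-Glo after 48 h at 37 °C with titrated compound; concentration-effect curves were classified by fit quality and response size.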
# TDP1 cell noCPT: qHTS for Inhibitors of human tyrosyl-DNA phosphodiesterase 1 (TDP1): qHTS in cells in absence of CPT | Potency, µM (doses to about 46.2 µM), for the others: top-dose activity change, negative = growth inhibition, most hits filed as inhibitors | DT40 Tdp1-/- hTDP1 cells, no CPT, ATP luminescence, 48 h | 420,000 tested, 15% active | AID 686978, 2013; further: on the % scale 0 is the no-effect control and ±100 the full control effect; nearly all actives have a fitted effect of over 55% in size
#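 Luminescent ATP content (CellTiter-Glo) served as the growth readout. Knockout chicken DT40 cells expressing human TDP1 were exposed to compounds without camptothecin for a minimum 48 hr at 37 °C.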
# HT1080-NT tox: kills 2HG-producing HT-1080-NT fibrosarcoma cells; Potency, µM (top dose mostly 46.1 µM), for inactives: top-dose activity, negative = less viability, most hits filed as cytotoxic; 360,000 tested, 1.6% active; HT-1080-NT fibrosarcoma viability, CellTiter-Glo ATP luminescence, 48 h;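 further: NT is the 2HG producing partner of a matched IDH1 knockdown line; 0% = DMSO-treated cells and -100% = media-only wells without cells; nearly all actives have a fitted effect of over 55% in size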
#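 Luminescent CellTiter-Glo readout after 48 hours of compound exposure at 37 degrees C defined viability of HT-1080-NT cells. Activity was normalized to DMSO wells and cell-free media wells; concentration-response curves were fitted and assigned curve classes.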
# HepG2 tox-1: counter-screen for TGF-b inhibitors: cytotoxicity in HepG2 cells | HepG2 CAGA-GFP viability, ATP luminescence, 18 h | Potency, µM (titrated, usually from 46.1 µM), without a hit: at the top dose activity change, negative = cytotoxicity, hits mostly cytotoxic | 410,000 tested, 0.76% active | AID 588856
#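 CellTiter-Glo luminescence gave cytotoxicity after 18 hours at 37 degrees C. The cells were HepG2 CAGA-GFP in 1% FBS DMEM, stimulated with 500 pg/mL TGF-beta after compound addition. %Activity was normalised to no-cell wells (complete cell-killing) and DMSO (no toxicity), and curves were fitted and classified.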
# TGFb inhibitor: inhibitors of TGF-b signaling; HepG2 CAGA-GFP TGF-b/SMAD3 reporter, GFP fluorescence, 18 h; TGF-beta stimulated, 500 pg/mL final; Potency, µM (top dose mostly 46.1 µM), inactives show at the highest dose activity, negative = inhibition, usual class: inhibitors; 410,000 tested, 1.2% active; further: on the % scale 0 is the no-effect control and ±100 the full control effect; nearly all actives have a fitted effect of over 65% in size
#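 HEPG2 CAGA-GFP cells (1000/well, DMEM with 1% FBS) were pre-incubated 2 h at 37 degrees C, given compound by pin tool, then stimulated with TGF-beta at 500 pg/mL final for 18 h before per-cell GFP fluorescence imaging.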
# DT40 TDP1 CPT: growth inhibition of DT40 Tdp1-/-;hTDP1 cells with camptothecin (screen for TDP1 inhibitors); chicken DT40 Tdp1-/-;hTDP1 cells + 20 nM CPT, ATP luminescence, 48 h; Potency, µM (doses to about 46.2 µM), for inactives: top-dose activity change, negative = growth inhibition, hits mostly inhibitors; 420,000 tested, 12% active; AID 686979; further: on the % scale 0 is the no-effect control and ±100 the full control effect; nearly all actives have a fitted effect of over 55% in size
#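 Chicken DT40 Tdp1-/- cells stably complemented with human TDP1 were seeded at 400 cells/well in medium containing 20 nM camptothecin, exposed to pin-transferred compounds, and grown at 37 °C for at least 48 hr. Viability was read as ATP luminescence.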
# TGFb CAGA inh: TGF-b pathway inhibition, cherry-pick retest | shares compounds with TGFb inhibitor | HepG2 CAGA-GFP TGF-b reporter, GFP fluorescence, 18 h; cells stimulated with TGF-beta, 500 pg/mL | Potency, µM (titrated, usually from 46.1 µM), without a hit: at the highest dose activity, negative = inhibition, actives largely listed as inhibitors | 1,600 tested, 63% active | AID 720534; further: on the % scale 0 is the no-effect control and ±100 the full control effect; nearly all actives have a fitted effect of over 65% in size
# HepG2 tox-2: HepG2 cytotoxicity, TGF-b inhibitor counterscreen. shares compounds with TGFb inhibitor. HepG2 CAGA-GFP viability, ATP luminescence, 18 h; cells stimulated with TGF-beta, 500 pg/mL. Potency, µM (highest dose often 46.1 µM), for the others: at the highest dose activity, negative = cytotoxicity, most hits filed as inhibitors. 1,600 tested, 27% active. AID 720535; further: on the % scale 0 is the no-effect control and ±100 the full control effect; nearly all actives have a fitted effect of over 70% in size
# TGFb CCL64 inh: TGF-b inhibition, CCL64 orthogonal assay; CCL64 CAGA-GFP reporter, TGF-b stimulated, GFP fluorescence, 18 h; shares compounds with TGFb inhibitor; 1,600 tested, 41% active; Potency, µM (series often up to 46.1 µM), for the others: at the highest dose activity, negative = inhibition, actives largely listed as inhibitors; further: nearly all actives have a fitted effect of over 65% in size
# COP TGFb inh: validation of TGF-b inhibitors in HepG2 COP promoter reporter | shares compounds with TGFb inhibitor | HepG2 COP-GFP TGF-b reporter, GFP fluorescence, 18 h; cells stimulated by added recombinant TGF-beta | Potency, µM (series often up to 46.1 µM), inactives show at the top dose activity, negative = inhibition, actives largely listed as inhibitors | 1,600 tested, 3% active; further: nearly all actives have a fitted effect of over 70% in size
# * marks the source's active call; other numbers are inactive results; ? = inconclusive; . = not tested or not shown. Hits are enriched below; roughly 17% of the tested compounds scored in any of these assays. The call rests on the fitted dose curve; in most records, active means well fitted curve in the direction sought with a large enough effect; inconclusive means small, poorly fitted or top-dose-only effect, or another doubt; inactive means no such curve, though single readings can be large; an effect the other way counts as inactive or inconclusive. Potency means the concentration at half of the fitted maximal effect.
SMILES,HT1080 IDH1KD tx,TDP1 cell noCPT,HT1080-NT tox,HepG2 tox-1,TGFb inhibitor,DT40 TDP1 CPT,TGFb CAGA inh,HepG2 tox-2,TGFb CCL64 inh,COP TGFb inh
O=C(NCc1ccc(F)cc1)c1cc2c(=O)n3ccccc3nc2s1,.,-21%,.,4%,26%,?,.,.,.,.
Cc1ccc(CNC(=O)CN2C(=O)COc3ccc(S(=O)(=O)N4CCC(C)CC4)cc32)cc1,.,-29%,.,-14%,?,?,.,.,.,.
CCN(CC)CCCN(C(=O)c1ccc(Br)cc1)c1nc(-c2ccc(OC)cc2)cs1,?,?,?,-62%,?,-104%,.,.,.,.
Cc1ccccc1Cn1ccc(NC(=O)CCSc2nc(-c3ccco3)cc(C(F)(F)F)n2)n1,-10%,?,-3%,11%,0%,-2%,.,.,.,.
CC[C@@H](CC1CCCCC1)C(=O)N(Cc1ccccc1)c1ccccc1,-4%,4.1µM*,-4%,-23%,2.5µM*,4.6µM*,-17%,?,?,9%
Cn1c(=O)n(C)c2cc(N3CCOCC3)c(NC(=O)c3ccccc3Br)cc21,.,-38%,.,-1%,-3%,?,.,.,.,.
Cc1cccc(C)c1NC(=O)C1CCCN1C(=O)NCc1ccccc1 (stereo unspecified),7%,0%,12%,-2%,2%,7%,.,.,.,.
Cc1ccc2c(C)ccc(O)c2n1,-2%,3%,0%,-6%,7.1µM*,-3%,-3%,0%,-23%,-21%
Cc1ccc(Cn2nnc3c(=O)[nH]c(C4CCN(S(=O)(=O)c5cc(C)ccc5C)CC4)nc32)cc1,?,23µM*,?,-24%,16µM*,?,21µM*,-19%,?,36%
COc1ccc(OC)c(C2SCCN2S(=O)(=O)c2cccc(C(F)(F)F)c2)c1 (stereo unspecified),-7%,?,-6%,-20%,?,16µM*,?,-21%,-15%,-4%
CCN1CCCC1CN(Cc1cc2ccc(C)cc2[nH]c1=O)C(=S)Nc1ccc(OC)cc1OC (stereo unspecified),?,?,?,-12%,3%,?,.,.,.,.
O=C(c1ccc([N+](=O)[O-])s1)N1CCc2ccccc2C1,-21%,?,-26%,-53%,?,?,23µM*,?,?,4%
O=C(O)C(CCC(C(=O)O)c1ccccc1)c1ccccc1 (stereo unspecified),8%,-15%,14%,-2%,-3%,16%,.,.,.,.
CC1CCN(C(=O)c2ccc3c(c2)NC(=O)/C(=C/c2ccccc2)S3)CC1,?,-21%,?,-19%,?,?,.,.,.,.
OC(CNCC(c1ccc(Cl)cc1Cl)c1c[nH]c2ccccc12)c1ccccc1 (stereo unspecified),7.3µM*,13µM*,21µM*,-112%,7.1µM*,?,?,16µM*,?,?
CC(C)C(=O)NC(c1cccc([N+](=O)[O-])c1)c1ccc2cccnc2c1O (stereo unspecified),?,4.6µM*,-26%,6%,3.5µM*,4.6µM*,?,?,7.3µM*,19%
NC(=O)[C@H]1CC2(CC(c3cccc(NC(=O)COc4ccc(Cl)cc4)c3)=NO2)CN1C(=O)c1ccc(Cl)cc1 (stereo partly specified),?,?,?,-4%,18µM*,18µM*,18µM*,-29%,18µM*,22%
COC(=O)N/N=C/c1cn(CCOc2ccccc2)c2ccccc12,-15%,?,-9%,-6%,?,0%,7.3µM*,3.3µM*,-5%,19%
CCOc1ccc(N2C(=O)CC(Cc3cc(C)cc(C)c3)C2=O)cc1 (stereo unspecified),5%,?,6%,-5%,6%,-6%,.,.,.,.
CN(C)c1nc2c(N)ncnc2n1[C@H]1O[C@@H](CO)[C@H](O)[C@@H]1O,-4%,-14%,2%,7%,-6%,10%,.,.,.,.
O=C(N/N=C/c1cn(Cc2ccccc2)c2ccccc12)c1ccncc1,-18%,?,-9%,0%,?,-15%,1.2µM*,2.3µM*,4%,-22%
Cc1ccc2cc(F)c(F)c(F)c2n1,8%,-2%,?,0%,3%,4%,.,.,.,.
CCOc1ccc(S(=O)(=O)NC2CC2)cc1,10%,-2%,7%,33%,0%,2%,.,.,.,.
O=c1[nH]c(C2CCN(S(=O)(=O)c3ccc(F)cc3)CC2)nc2c1nnn2Cc1ccc2c(c1)OCCO2,0%,?,?,-29%,16µM*,?,15µM*,-23%,?,5%
CCOC(=O)N1CCC(NC(=O)c2ccc3c(c2)N=C(CC)c2cc(C)ccc2S3)CC1,5.8µM*,18µM*,?,-6%,16µM*,10µM*,12µM*,-19%,?,26%
